Molecules are shown by their SMILES. Compounds without any hit were thinned out: in the full panel of roughly 83,000, 20% have a hit.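 A percent growth of 40 corresponds to 60% growth inhibition; 0 means no net growth; -100 means all cells died. Active threshold: below 10.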 A number with no mark means an inactive call. Active and inactive are the calls of the source.

Experimental findings from PubChem BioAssay (NCI) are described below.

The subject of the first assay is TK-10 renal. In words: NCI-60 one-dose screen, 48 h (100 = growth as untreated, 0 = no growth, -100 = all killed). To be noted: 10 µM unless noted.
Turning to `Cc1cc2c(O)c(-c3cc(Cl)ccc3Cl)c3sc(=O)oc3c2cc1C`, the growth was 113%.
Take `CC(=O)N(N=Nc1ccccc1)c1cccc2ccccc12`: the growth was 96.8%.
As to `Cc1ccc(-c2nc3nc(-c4ccc(F)cc4)nc(N4CCNCC4)c3o2)cc1`, the growth was -35.8% (active).
Still for that read-out and setting: the value for `O=c1oc2ccc([N+](=O)[O-])cc2cc1Br` was 105%; that for `COc1ccc2nc(NC(=O)CSc3nnc4n3S(=O)(=O)c3ccccc3N4C)sc2c1` was 140%; that for `Cc1ccc(-c2nn(-c3ccccc3)cc2C=C2C(=O)ON=C2C(C)C)cc1` was 86.9%.
Same read-out and setting: the result for `Cc1cccc(N2CCN(CC(O)COc3ccc(Cl)cc3)CC2)c1` (stereo not drawn) reads 116%; that for `Cc1nc2c(=O)[nH]c(SCC(=O)Nc3cccc(F)c3)nc2[nH]c1=O`, 105%; that for `CN(C)c1ccc(/C=C/C(=O)c2ccc(-n3cc(CN4CCN(c5cc6c(cc5F)c(=O)c(C(=O)O)cn6C5CC5)CC4)nn3)cc2)cc1`, 85.1%.
As for `COc1cc2c(c(OC)c1OC)-c1ccc(OC)c(=O)cc1[C@@H](NC(=O)CCl)CC2`, the growth was 34.1%.
Turning to `O=C(Nc1cccnc1Nc1ccc(F)cc1)c1cn(Cc2cccc(Oc3ccccc3)c2)nn1`, the growth is 98.7%.
On to `COc1ccc(-c2ccc3cnc4sc(-c5ccc(OC)cc5)nc4c3n2)cc1`, for which the growth was 142%.
Turning to `CN1CCN(c2ccc(NC(=O)c3cncnc3Nc3ccc(OCc4ccccn4)c(Cl)c3)cc2)CC1`, the growth is 92.4%.

In another assay the test system is ACHN renal. Described as above. The settings on record: 10 µM unless noted.
Regarding `CC/C(=C(/c1ccc(Cl)cc1)c1ccc(OCCN2CCCC2)cc1)c1ccc(OC)cc1`, the growth was 78.6%.
For `c1cc2[nH]ncc2cc1-c1nc2ccc3[nH]ncc3c2c2c1CCCC2`, the growth is 9.47% (active).
`O=C(/C=C/c1ccc(Cl)cc1)c1cccc(Nc2nc(Nc3ccccc3)nc(Nc3ccccc3)n2)c1`: the growth is 92.9%.
On the same count and under the same terms, the result for `N#Cc1nc(-c2ccccc2)oc1S(=O)(=O)N1CCOCC1` reads -97.7% (active).
In the case of `O=C1Nc2ccccc2/C1=C\c1nc(-c2ccccc2)n2ccccc12`, the growth was 71.1%.
For `O=C(COc1ccc(-c2nc3ccccc3[nH]2)cc1)N=Nc1c(O)[nH]c2ccc(Cl)cc12`, the growth is 97.6%.
Turning to `COc1ccc(NC(=O)c2sc3nc(C)c(C(=O)/C=C/c4cccc(OC)c4)cc3c2N)cc1`, the growth is 52.3%.
For the compound `COc1cnc2c(c1)C(=O)c1c-2n(CCCNCCO)c(=O)c2ccncc12`, the growth is -49.8% (active).
Take `O=C(Nc1nc2ccc(F)cc2s1)c1cccnc1Nc1ccc(Cl)cc1`: the growth was 38.8%.
`N#CC1C=CN(CC(N)=O)c2ccc3cccnc3c21` (stereo not drawn): the growth is 104%.
Consider `COc1ccc(-c2nc3c(c(-c4ccccc4)nn3-c3ccccc3)c(-c3ccc(N4CCN(C)CC4)cc3)c2C#N)cc1`, for which the growth is 95.3%.
Turning to `Cn1c(=O)c2[nH]c(N/N=C/c3ccccc3Br)nc2n(C)c1=O`, the growth was 105%.
On the same count and under the same terms, the result for `O=C(Nc1ccc(NC(=O)c2cc(=O)[nH]c3ccccc23)cc1)Nc1cccc(C(F)(F)F)c1` reads 95%.
Consider `O=C1C(Cl)=C(Oc2ccccc2)C(=O)c2ccccc21`, for which the growth was 26.6%.
Consider `CC(C)OC(=O)c1ccc2[nH]c(O)c(C(=Nc3ccc(N(C)C(=O)CN4CCN(C)CC4)cc3)c3ccccc3)c2c1`, for which the growth was 2.21% (active).
For `O=C1C(Cl)=C(Nc2ccc(O)cc2)C(=O)N1Cc1ccc(Cl)cc1`, the growth is 71.4%.
Still for that read-out and setting: the result for `COc1cc(OC)c2sc(-c3ccc(-n4cncc4-c4ccc(OC)c(OC)c4)cc3)nc2c1` reads 38.7%; that for `CCN(CC)C(=S)SC(SC(=S)N(CC)CC)C(=O)c1nnn(-c2ccc([N+](=O)[O-])cc2)c1C`, 98.7%.
Regarding `COc1cccc(CNc2ncnc3c2ncn3C2OC(CO)C(O)C2O)c1O` (stereo not drawn), the growth is -14.3% (active).
Turning to `CC(C)c1ccc(COCc2cc(CN3CCCC3)c(O)c3ncccc23)cc1`, the growth is 6.16% (active).
Turning to `O=C(NCc1ccccc1)Nc1ccccc1CNc1nc(Nc2ccc(OCCN3CCCC3)cc2)ncc1Cl`, the growth was 92.3%.
In the case of `Cc1ccc(-n2c(=S)[nH]c3sc4c(c3c2=O)CCC(=O)C4)cc1`, the growth is 39.4%.
Same read-out and setting: the value for `Oc1c(Cl)cc(Cl)cc1/C=N/Nc1nnc(N/N=C/c2cc(Cl)cc(Cl)c2O)c2ccccc12` was 7.55% (active); that for `CCCCCCC1(C)NCCO1` (stereo not drawn) was 103%; that for `Clc1ccc2c(c1)N(c1ncnc3ccc(-c4cnc5[nH]ncc5c4)cc13)CC2` was 13%.
As for `COC(=O)c1cc(-c2ccc(S(C)(=O)=O)cc2)[nH]c1N/N=C/c1c(Cl)cccc1Cl`, the growth was 53.7%.
On the same count and under the same terms, the result for `C=CCn1c(SCC(=O)Nc2ccc(C(=O)/C=C/c3ccc(Cl)cc3)cc2)nnc1-c1cc(-c2ccc(S(N)(=O)=O)cc2)nc2ccccc12` reads 98.1%.
For the compound `Cc1cc2c(O)c(-c3cc(Cl)ccc3Cl)c3sc(=O)oc3c2cc1C`, the growth was 79.8%.
For the compound `CC(=O)N(N=Nc1ccccc1)c1cccc2ccccc12`, the growth was 8.59% (active).
In the case of `Cc1ccc(-c2nc3nc(-c4ccc(F)cc4)nc(N4CCNCC4)c3o2)cc1`, the growth was -95.5% (active).
Same read-out and setting: the result for `O=c1oc2ccc([N+](=O)[O-])cc2cc1Br` reads 117%; that for `COc1ccc2nc(NC(=O)CSc3nnc4n3S(=O)(=O)c3ccccc3N4C)sc2c1`, 100%.
As for `Cc1ccc(-c2nn(-c3ccccc3)cc2C=C2C(=O)ON=C2C(C)C)cc1`, the growth is 89.3%.
For `Cc1cccc(N2CCN(CC(O)COc3ccc(Cl)cc3)CC2)c1` (stereo not drawn), the growth is 93.7%.
Same read-out and setting: the value for `Cc1nc2c(=O)[nH]c(SCC(=O)Nc3cccc(F)c3)nc2[nH]c1=O` was 105%; that for `CN(C)c1ccc(/C=C/C(=O)c2ccc(-n3cc(CN4CCN(c5cc6c(cc5F)c(=O)c(C(=O)O)cn6C5CC5)CC4)nn3)cc2)cc1` was 88.5%; that for `COc1cc2c(c(OC)c1OC)-c1ccc(OC)c(=O)cc1[C@@H](NC(=O)CCl)CC2` was 25.4%.
Consider `O=C(Nc1cccnc1Nc1ccc(F)cc1)c1cn(Cc2cccc(Oc3ccccc3)c2)nn1`, for which the growth was 83.7%.
On to `COc1ccc(-c2ccc3cnc4sc(-c5ccc(OC)cc5)nc4c3n2)cc1`, for which the growth is 89.8%.
On to `CN1CCN(c2ccc(NC(=O)c3cncnc3Nc3ccc(OCc4ccccn4)c(Cl)c3)cc2)CC1`, for which the growth is 51.8%.
